{"source": "PubChem BioAssay AID893", "about": "(National Center for Advancing Translational Sciences (NCATS), 2007)", "note": "Among all 75,000 compounds or so, about 5,700 (7.6%) were called active. Another 7% or so got no clear call; they are omitted. What follows is part of a selection rich in actives, with near analogues and random picks from the rest. Unmarked numbers belong to inactive results. Calls follow the shape of the dose curve; as a rule, active = well fitted inhibition curve with a large enough effect; inconclusive = small, poorly fitted or top-dose-only effect; inactive = no such curve, though single readings can be large or run the other way. % is scaled to controls: 0 for no effect and ±100 for the full control effect; potency is read from the fitted curve at half-maximal effect."}
{"molecular_target": "3-hydroxyacyl-CoA dehydrogenase type-2 (Homo sapiens) (UniProt Q99714)", "assay": "qHTS Assay for Inhibitors of HSD17B4, hydroxysteroid (17-beta) dehydrogenase 4;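 also: the protocol describes HADH2 (HSD17B10) and not the HSD17B4 of the title; nearly all actives have a fitted effect of over 70% in size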", "details": "recombinant HSD17B10, NADH fluorescence kinetic; series mostly up to 57.1 µM; activity change, negative = inhibition: at the top concentration", "in_short": "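Activity followed as NADH fluorescence increase (ex 360, em 450 nm) every 30 seconds for 4 min, using final 90 uM beta-hydroxybutyryl CoA and 1 mM NAD+. Recombinant His-tagged enzyme, 20 nM, pH 9.0 Tris buffer, 15 min compound preincubation.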"}
{"smiles": "O=c1cccc(-c2ccc(Br)cc2)o1", "activity change, negative = inhibition": "-12%"}
{"smiles": "Cc1ccc(C(=O)NCCNS(=O)(=O)c2ccccc2)cc1", "activity change, negative = inhibition": "7.56%"}
{"smiles": "O=C(CC1Nc2ccccc2NC1=O)Nc1ccccc1", "note": "(stereo unspecified)", "Potency": "25.1 µM (active)"}
{"smiles": "O=C(Cn1ccc(=O)[nH]c1=O)Nc1ccc(C(=O)O)c(O)c1", "activity change, negative = inhibition": "-0.357% [at 11.4 µM]"}
{"smiles": "CC1=C(/C=C/C(C)=C/C=C/C(C)=C/C=C/C=C(C)/C=C/C=C(C)/C=C/C2=C(C)CCCC2(C)C)C(C)(C)CCC1", "activity change, negative = inhibition": "0.289%"}
{"smiles": "COc1cc(-c2nnc(Cn3cc(C(F)(F)F)ccc3=O)o2)cc(OC)c1OC", "activity change, negative = inhibition": "-1.71%"}
{"smiles": "CC(=O)Nc1ccc(N2CCOCC2)c(C(=O)Nc2cccc(C)c2)c1", "activity change, negative = inhibition": "3.99%"}
{"smiles": "CCOC(=O)C1CCCN(C(=O)c2ccc(CS(=O)(=O)c3ccc(Br)cc3)o2)C1", "note": "(stereo unspecified)", "activity change, negative = inhibition": "-0.84%"}
{"smiles": "COc1ccc(C(=O)NC(=O)CSc2nnc(-c3ccco3)n2-c2ccccc2)cc1", "activity change, negative = inhibition": "-19.2%"}
{"smiles": "Cc1cc(C)c2nc(N3CCCC3)c(C#N)cc2c1", "Potency": "31.6 µM (active)"}
{"smiles": "Cc1nc2ccccc2c2oc(C(=O)NCC3CCCO3)cc12", "note": "(stereo unspecified)", "Potency": "31.6 µM (active)"}
{"smiles": "Fc1ccc2nc(N3CCCCC3)sc2c1", "activity change, negative = inhibition": "7.82%"}
{"smiles": "CCC1CCCCN1CCNS(=O)(=O)c1ccc2c(c1)CCN2C(C)=O", "note": "(stereo unspecified)", "activity change, negative = inhibition": "7.62%"}
{"smiles": "CSc1nnc2c(n1)OC(c1cn(C)c3ccccc13)N(C(C)=O)c1ccccc1-2", "note": "(stereo unspecified)", "activity change, negative = inhibition": "0.0624%"}
{"smiles": "O=S(=O)(N1CCOCC1)N1CCN(c2ccccc2F)CC1", "activity change, negative = inhibition": "0.766%"}
{"smiles": "O=C1c2ccccc2C(=O)N1CCc1nn[nH]n1", "activity change, negative = inhibition": "-12.7%"}
{"smiles": "Cc1onc(-c2ccccc2Cl)c1C(=O)NCCn1ccc2ccccc21", "activity change, negative = inhibition": "2.57%"}
{"smiles": "CCOC(=O)c1ccc(N2C(=O)CC(N3CC(C)OC(C)C3)C2=O)cc1", "note": "(stereo unspecified)", "activity change, negative = inhibition": "-27.9%"}
{"smiles": "O=C(O)C1CCN(c2ncnc3ccc(-c4ccccc4C(F)(F)F)cc23)CC1", "activity change, negative = inhibition": "-0.266%"}
{"smiles": "O=C(C1CCN(S(=O)(=O)Cc2ccccc2)CC1)N1CCCc2ccccc21", "activity change, negative = inhibition": "5.23%"}
{"smiles": "CC(C)C1N=C2c3ccccc3N=C(SCC(=O)c3ccc(O)c(O)c3)N2C1=O", "note": "(stereo unspecified)", "activity change, negative = inhibition": "14.8%"}
{"smiles": "COCCn1c(=O)c(CCc2ccccc2)nc2cncnc21", "activity change, negative = inhibition": "3.41%"}
{"smiles": "Cc1nc2c(C(=O)NCc3ccc4c(c3)OCO4)c[nH]n2c(=O)c1Cc1ccccc1F", "Potency": "31.6 µM (active)"}
{"smiles": "c1ccc(-c2cc(-c3nnc4sc(-c5ccccn5)nn34)[nH]n2)cc1", "Potency": "31.6 µM (active)"}
{"smiles": "CC(=O)C1C(c2ccc(Cl)cc2)NC(=O)NC1(O)C(F)(F)F", "note": "(stereo unspecified)", "activity change, negative = inhibition": "0.683%"}
{"smiles": "O=C(COC(=O)C12CC3CC(CC(C3)C1)C2)NCc1ccco1", "activity change, negative = inhibition": "-13.9%"}
{"smiles": "COC(=O)c1ccc(NC(=O)CSc2nnc(Cc3cccn3C)n2-c2ccc(F)cc2)cc1", "activity change, negative = inhibition": "7.48%"}
{"smiles": "O=C(COc1ccc2c3c(c(=O)oc2c1)CCC3)NC1CCCCC1", "Potency": "31.6 µM (active)"}
{"smiles": "CC(C)(C)c1cc(C(=O)NCc2cccnc2)ccn1", "activity change, negative = inhibition": "4.84%"}
{"smiles": "COC(=O)c1ccc(C(NC(=O)OCc2ccccc2)/C(C)=C/[C@@H](C)C(=O)NCc2cc(C)on2)cc1", "note": "(stereo partly specified)", "activity change, negative = inhibition": "-4.34%"}
{"smiles": "Cc1ccc(S(=O)(=O)N2CC(=O)Nc3ccccc32)cc1C", "activity change, negative = inhibition": "89.7%"}
{"smiles": "O=C(Oc1cc(OC(=O)c2ccccc2)c2c(c1)OC(c1ccc(OC(=O)c3ccccc3)c(OC(=O)c3ccccc3)c1)[C@@H](OC(=O)c1ccccc1)C2)c1ccccc1", "note": "(stereo partly specified)", "activity change, negative = inhibition": "-0.411%"}
{"smiles": "Cn1c(N)c(C(=O)COC(=O)c2cc(C(F)(F)F)nc3c(C(F)(F)F)cccc23)c(=O)n(C)c1=O", "activity change, negative = inhibition": "8.09%"}
{"smiles": "O=C(c1ccccc1-c1ccccc1)N1CCOCC1", "activity change, negative = inhibition": "8.37%"}
{"smiles": "COC(=O)c1cn(C)c2ccc(S(=O)(=O)N3CC(C)CC(C)C3)cc2c1=O", "note": "(stereo unspecified)", "activity change, negative = inhibition": "7.23%"}
{"smiles": "C=CCn1c(N)c(S(=O)(=O)c2cccs2)c2nc3ccccc3nc21", "Potency": "25.1 µM (active)"}
{"smiles": "CCCc1nc2c3cnn(-c4cccc(Cl)c4)c3ncn2n1", "activity change, negative = inhibition": "-20.2%"}
{"smiles": "c1ccc2c(Nc3ccncc3)nc(-c3ccoc3)nc2c1", "Potency": "20 µM (active)"}
{"smiles": "CSc1ccc(-c2c(C#N)c(N)nc3c2c(C)nn3-c2ccccc2)cc1", "Potency": "31.6 µM (active)"}
{"smiles": "CN1CCc2[nH]nc(-c3n[nH]c4c3CN(C)CC4)c2C1", "activity change, negative = inhibition": "4.35% [at 11.4 µM]"}
{"smiles": "Cc1cccn2c(=O)c3cc(C#N)c(=NC(=O)c4cccnc4)n(CC4CCCO4)c3nc12", "note": "(stereo unspecified)", "Potency": "7.94 µM (active)"}
{"smiles": "CCCCNc1nc2c(c(=O)[nH]c(=O)n2C)n1CCOc1ccccc1", "activity change, negative = inhibition": "9.4%"}
{"smiles": "CCCCn1c(CN2CCN(CCO)CC2)nc2ccccc21", "activity change, negative = inhibition": "14.8%"}
{"smiles": "Cc1cccc2cc(CN(Cc3ccc4c(c3)OCO4)Cc3nnnn3C3CCCC3)c(=O)[nH]c12", "activity change, negative = inhibition": "-9.43%"}
{"smiles": "COc1ccc(C(c2nnnn2C2CCCCC2)N2CCN(c3ccccc3F)CC2)cc1", "note": "(stereo unspecified)", "activity change, negative = inhibition": "13.6%"}
{"smiles": "CCCn1c(-c2ccc(F)cc2)nc2c(NCC3CCCN3CC)nc(C)nc21", "note": "(stereo unspecified)", "Potency": "31.6 µM (active)"}
{"smiles": "Cc1ccccc1NC(=O)NCc1ccco1", "activity change, negative = inhibition": "-0.0132%"}
{"smiles": "Cc1ccc(-n2nc(-c3ccco3)cc2C(=O)NCc2cccnc2)cc1", "activity change, negative = inhibition": "-29.6%"}
{"smiles": "CCOC(=O)c1sc(=S)n2c1[nH]c(=O)c1ccc(C(=O)OC)cc12", "Potency": "20 µM (active)"}
{"smiles": "O=C(Nc1cnn(Cc2ccc(Cl)cc2)c1)C1CCCC1", "activity change, negative = inhibition": "12.7%"}
{"smiles": "Cc1cccn2c(=O)c3cc(C#N)c(=O)n(CCCN4CCOCC4)c3nc12", "Potency": "31.6 µM (active)"}
{"smiles": "CC(C)(C)NCC[C@@H](O)c1cc(C(F)(F)F)nc2c(C(F)(F)F)cccc12", "activity change, negative = inhibition": "3.93% [at 11.4 µM]"}
{"smiles": "Fc1ccccc1OCCSc1nc2ccccc2o1", "activity change, negative = inhibition": "5.24%"}
{"smiles": "CCCOc1ccc(C2c3c(oc4cc(C)c(C)cc4c3=O)C(=O)N2CCCN2CCOCC2)cc1", "note": "(stereo unspecified)", "activity change, negative = inhibition": "-7.43%"}
{"smiles": "COc1cccc(-n2c(Cc3cc(=O)[nH]c(=O)[nH]3)nnc2SCC(=O)Nc2ccccc2)c1", "activity change, negative = inhibition": "13.3%"}
{"smiles": "CCOC(=O)c1sc(NC(=O)CSc2ncccn2)c(C#N)c1C", "activity change, negative = inhibition": "3.84%"}
{"smiles": "CC(=O)OC1CCC2(O)CC1(C)CCC1C2CC1(C)C", "note": "(stereo unspecified)", "activity change, negative = inhibition": "-5.12%"}
{"smiles": "Cc1nc2ccc(S(=O)(=O)NC(C(=O)N3CCCCCC3)C(C)C)cc2s1", "note": "(stereo unspecified)", "activity change, negative = inhibition": "4.54%"}
{"smiles": "COc1cccc2cc(C(=O)N(C)C)c(=O)oc12", "activity change, negative = inhibition": "-22.2%"}
{"smiles": "Cc1noc(/C=C/N(C)C)c1S(=O)(=O)N1CCCC(C(=O)NCc2ccco2)C1", "note": "(stereo unspecified)", "activity change, negative = inhibition": "-2.89%"}
{"smiles": "c1ccc(-c2cn3cccnc3n2)cc1", "Potency": "25.1 µM (active)"}
{"smiles": "COc1ccc2c(c1OC)C(=O)N(c1ncn[nH]1)C2", "Potency": "31.6 µM (active)"}
{"smiles": "COC(=O)[C@@H]1C[C@@]2(O)[C@H](O)[C@H](O)[C@H](O)C[C@H]2N1Cc1ccc(C)s1", "activity change, negative = inhibition": "3.78%"}
{"smiles": "Cc1ccccc1C(=O)NCCN=C1NS(=O)(=O)c2ccccc21", "activity change, negative = inhibition": "-2.36%"}
{"smiles": "CC(C)C1=CC2=CC[C@@H]3[C@](C)(CO)CCC[C@]3(C)C2CC1", "note": "(stereo partly specified)", "activity change, negative = inhibition": "9.63%"}
{"smiles": "O=C(O)CS(=O)c1ccc2c3c(cccc13)C(=O)c1ccccc1-2", "note": "(stereo unspecified)", "activity change, negative = inhibition": "-2.63% [at 11.4 µM]"}
